The values below come from PubChem BioAssay (NCATS).

Assay [1] has as its target Glucocorticoid receptor (Homo sapiens) (UniProt P04150). The experiment in a line: qHTS assay for small molecule agonists of glucocorticoid receptor signaling (AID 588532; active means well fitted curve in the direction sought with a large enough effect in the signal ratio, with a control signal flat; the % refers to the signal ratio;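 further: 100% = dexamethasone at 0.1 µM and 0% = DMSO only wells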). The note with it: HeLa MMTV-bla, beta-lactamase ratio, agonist, 18 h; activation: stronger effect = higher value, percent of dexamethasone control, DMSO zero. Summed up:
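Titration series, up to 92 uM, applied to GRE-bla HeLa cells for 18 h at 37 C. Detection by CCF4 FRET substrate after 2 h at RT.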

Assay [2] addresses Peroxisome proliferator-activated receptor delta (Homo sapiens) (UniProt Q03181). Briefly: qHTS assay for small molecule agonists of peroxisome proliferator-activated receptor delta signaling (AID 588534).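 Further: 0% = DMSO basal wells and 100% = positive control agonist at 10 µM.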 Summed up:
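Agonist-mode beta-lactamase reporter readout (CCF4 dye, 2 h at RT) after 18 h at 37 °C exposure to a titration; Hill-equation fitting gave EC50 and maximal response.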
(In general: qHTS replaces the single test concentration by a dilution series.)

The target in assay [3] is Thyroid hormone receptor beta (Homo sapiens) (UniProt P10828). Briefly: qHTS assay for small molecule agonists of thyroid hormone receptor beta signaling (AID 588545).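 Further: 0% = DMSO only and 100% = 10 nM T3.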 The method in brief:
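TR-UAS-bla-GripTite HEK 293 cells in medium with 2% charcoal/dextran FBS, 0.1 mM NEAA and 1 mM sodium pyruvate were treated with titrated compounds for 18 hrs at 37 C. Beta-lactamase reporter was read with CCF4 dye (ex 405, em 460/530 nm); EC50 from Hill fits.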

Assay [4] is described as follows: qHTS assay for small molecule antagonists of retinoid X receptor alpha signaling (AID 588546; active means well fitted inhibition curve with a large enough effect in the signal ratio, with a control signal flat, not every such curve was filed as active; the % refers to the signal ratio;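 further: cells stimulated with 9-cis-retinoic acid as agonist; on the % scale 0 is the no-effect control and ±100 the full control effect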). The following applies: HEK293T RXRa-UAS-bla, beta-lactamase ratio, antagonist mode; measured here: W530 green channel, cytotoxicity proxy. The method in brief: (§1)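 Beta-lactamase reporter inhibition, read as CCF4 fluorescence ratio (ex 405, em 460/530 nm) after 2 h at RT. HEK293T UAS-bla cells, 2500/well, were stimulated with 9-cis-RA at 500 or 100 nM final alongside test compound for 18 h at 37 C.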

Assay [5] deals with Retinoic acid receptor RXR-alpha (Homo sapiens) (UniProt P19793). Described as above. The following applies: HEK293T RXRa-UAS-bla, beta-lactamase ratio, antagonist mode. The method in brief: as §1
Assay [6] is described as follows: qHTS assay for environmental chemicals that activate the Aryl hydrocarbon Receptor (AhR) signaling pathway (AID 651777; active means well fitted curve in the direction sought with a large enough effect; an effect the other way counts as inactive or inconclusive; further: % of control where 0% means no effect; nearly all actives have a fitted effect of over 15% in size). The note with it: 1A2-DRE human hepatoma cells, luciferase, 24 h; activation: stronger effect = higher value. The method in brief:
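AhR activation is scored as a rise in luciferase from a stable DRE–CYP1A2 promoter construct in human hepatoma cells. Treatment lasts 24 hr at 37 C; detection uses One-Glo after 30 min at room temperature.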

Assay [7] is described as follows: qHTS assay for small molecule agonists of the antioxidant response element (ARE) signaling pathway measured by Nrf2-dependant transcriptional activity (AID 720636; active means well fitted curve in the direction sought with a large enough effect in the repeat runs; an effect the other way counts as inactive or inconclusive;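 further: HepG2 cells with an ARE-driven luciferase reporter; % of control where 0% means no effect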). Summed up:
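First, ARE-luc HepG2 cells attached for 6 hr at 37 C in 1% dialyzed FBS medium. Next, compound or DMSO was added and incubated 16 hr. Finally, ONE-Glo reagent was added and luminescence measured after 30 min.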

Assay [8] is described as follows: qHTS assay for small molecule agonists of the antioxidant response element (ARE) signaling pathway measured by Nrf2-dependant transcriptional activity - cell viability counter screen (AID 720653; active means well fitted curve in the direction sought with a large enough effect in the repeat runs; an effect the other way counts as inactive or inconclusive; further: on the % scale 0 is the no-effect control and ±100 the full control effect). The note with it: ARE-bla HepG2 viability, CellTiter-Glo ATP luminescence, 16 h; max response: stronger effect = lower value. Summed up: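 ARE-bla HepG2 cells (2,000/well) rested 5 hrs at 37C/5% CO2, then exposed to compounds in DMSO for 16 hrs. Viability was read in the same wells as intracellular ATP by luminescence, 30 min at room temperature after reagent addition.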

For assay [9], the target named is Glucocorticoid receptor (Homo sapiens) (UniProt P04150). Briefly: qHTS assay for small molecule antagonists of glucocorticoid receptor signaling (AID 588533; active means well fitted inhibition curve with a large enough effect in the signal ratio, with a control signal flat, not every such curve was filed as active; the % refers to the signal ratio;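 further: cells stimulated with 2 nM dexamethasone as agonist; on the % scale 0 is the no-effect control and ±100 the full control effect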). Summed up:
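Antagonist-mode qHTS: compound titrations added to GRE-bla HeLa cells, then dexamethasone 2 nM final; 18 h, 37 C. CCF4 FRET fluorescence normalized to dexamethasone and DMSO; IC50 from Hill fit.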

Assay [10] is described as follows: qHTS assay for small molecule antagonists of peroxisome proliferator-activated receptor delta signaling (AID 588535; active means well fitted inhibition curve with a large enough effect in the signal ratio, with a control signal flat, not every such curve was filed as active; the % refers to the signal ratio;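 on max response: cells co-treated with a PPAR-delta agonist as stimulator during compound exposure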). The following applies: HEK293T PPARd-UAS-bla, beta-lactamase FRET ratio, 18 h; 460 nm channel. The method in brief:
(§2)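 Inhibition of PPAR-delta response element-driven beta-lactamase expression is measured in HEK293T cells exposed to a compound titration series for 18 hrs at 37 C. Half-maximal inhibition comes from Hill equation fitting.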

For assay [11], the target named is Peroxisome proliferator-activated receptor delta (Homo sapiens) (UniProt Q03181). The description is as above. Summed up:
as §2

Assay [12] addresses Peroxisome proliferator-activated receptor gamma (Homo sapiens) (UniProt P37231). The experiment in a line: qHTS assay for small molecule agonists of peroxisome proliferator-activated receptor gamma signaling (AID 588536; active means well fitted curve in the direction sought with a large enough effect in the signal ratio, with a control signal flat, not every such curve was filed as active; the % refers to the signal ratio). The method in brief: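 Using GeneBLAzer HEK293 cells, response was quantified by CCF4 fluorescence and normalized between basal DMSO (0%) and rosiglitazone 2 uM (100%); curves yielded half-maximal stimulation concentration and efficacy.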

For assay [13] the target is unchanged. Briefly: qHTS assay for small molecule antagonists of peroxisome proliferator-activated receptor gamma signaling (AID 588537; active means well fitted inhibition curve with a large enough effect in the signal ratio, with a control signal flat, not every such curve was filed as active; the % refers to the signal ratio;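 further: reporter cells co-stimulated with 50 nM rosiglitazone agonist during compound treatment; % of control where 0% means no effect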). Summed up: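 Compounds are tested as concentration series for inhibition of rosiglitazone-driven (50 nM) reporter expression in GeneBLAzer PPAR-gamma-UAS-bla HEK293 cells. After 16 h at 37 C, CCF4 substrate is added for 2 h at room temperature and blue/green fluorescence is measured.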

Assay [14] can be described thus: qHTS assay for small molecule agonists of retinoid X receptor alpha signaling (AID 588544). The note with it: HEK293T RXRa-UAS-bla, beta-lactamase reporter, 18 h; 530 nm emission.
In assay [15] the target is Retinoic acid receptor RXR-alpha (Homo sapiens) (UniProt P19793). The description is as above.
Assay [16] addresses Thyroid hormone receptor beta (Homo sapiens) (UniProt P10828). Briefly: qHTS assay for small molecule antagonists of thyroid hormone receptor beta signaling (AID 588547; active means well fitted inhibition curve with a large enough effect in the signal ratio, with a control signal flat, not every such curve was filed as active; the % refers to the signal ratio;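 further: cells stimulated with 0.4 nM T3 agonist during compound exposure; series mostly up to about 77 µM; on the % scale 0 is the no-effect control and ±100 the full control effect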). The note with it: TR-UAS-bla HEK293, beta-lactamase ratio, antagonist mode, 18 h. Summed up:
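TR-UAS-bla GripTite HEK293 cells in 2% charcoal/dextran FBS medium were preincubated 4 h at 37 C, given compound (0.59 nM to 92 uM) plus 0.4 nM T3 (final) for 18 h, then CCF4 for 2 h at RT; Hill fit gave IC50.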

Assay [17] deals with Peroxisome proliferator-activated receptor alpha (Homo sapiens) (UniProt Q07869). Briefly: qHTS assay for small molecule agonists of the peroxisome proliferator-activated receptor alpha (PPARalpha) signaling pathway (AID 651778; active means well fitted curve in the direction sought with a large enough effect; an effect the other way counts as inactive or inconclusive; further: % of control where 0% means no effect). The note with it: PathHunter PPARalpha complementation, chemiluminescence, 6 h; max response: stronger effect = higher value. Summed up: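 Cells plated at 2,000/well and held overnight at 37 C, 5% CO2, then compound added by pin tool for 6 hr; after PathHunter detection reagent and 60 min at room temperature, chemiluminescence from enzyme complementation was read.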

A short description of assay [18]: qHTS assay for cell viability of HEK293 cells (AID 743288; active means well fitted curve in the direction sought with a large enough effect; an effect the other way counts as inactive or inconclusive; further: on the % scale 0 is the no-effect control and ±100 the full control effect; nearly all actives have a fitted effect of over 50% in size). The note with it: ATP luminescence (CellTiter-Glo), 18 h; max response: stronger effect = lower value. The method in brief: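 After 18 h compound exposure at 37 C, parental HEK293 cells (2,000/well) are lysed with CellTiter-Glo and luminescence is read following 30 min at room temperature.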
Assay [19] can be described thus: qHTS assay for cell viability of the p53RE-bla HCT-116 cell line (AID 743292; active means well fitted curve in the direction sought with a large enough effect; an effect the other way counts as inactive or inconclusive; further: on the % scale 0 is the no-effect control and ±100 the full control effect; nearly all actives have a fitted effect of over 55% in size). Summed up:
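Quantitative high-throughput format: compounds in DMSO were pinned onto p53RE-bla HCT-116 cells (4,000/well) and incubated 16 h at 37 C. Total intracellular ATP, read by CellTiter-Glo luminescence, reflects viable cell number.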

The target in assay [20] is Nuclear receptor subfamily 1 group I member 2 (Rattus norvegicus) (UniProt Q9R1A7). Briefly: qHTS assay for small molecule activators of the rat pregnane X receptor (rPXR) signaling pathway (AID 651751; call rule not given here; further: 0% is about no effect). The note with it: rPXR reporter cells, luciferase (One-Glo), 24 h.
Assay [21] deals with Vitamin D3 receptor (Homo sapiens) (UniProt P11473). The experiment in a line: qHTS assay for small molecule agonists of vitamin D receptor signaling (AID 588543). The method in brief:
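GeneBLAzer VDR-UAS-bla HEK293T cells in 2% charcoal-stripped FBS medium were dosed with compound titrations for 16 h at 37 °C; CCF4 β-lactamase readout (405 nm ex, 460/530 nm em). EC50 and efficacy from Hill fits, normalized to 50 nM calcitriol (100%) and DMSO (0%).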

Assay [22] in a line: qHTS assay for small molecule activators of the human pregnane X receptor (PXR) signaling pathway (AID 720659; call rule not given here; further: 0% is about no effect).
In assay [23] the target is Vitamin D3 receptor (Homo sapiens) (UniProt P11473). The experiment in a line: qHTS assay for small molecule antagonists of vitamin D receptor signaling (AID 588541). The method in brief:
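VDR-UAS-bla HEK293T cells (2000/well, 2% charcoal-stripped FBS) were treated with titrated compounds plus 1-alpha,25-dihydroxyvitamin D3 (50 nM or 3 nM final) for 16 h at 37 C. CCF4 beta-lactamase fluorescence was read; Hill fits gave IC50.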

The nature of assay [24]: qHTS assay for small molecule agonists of the antioxidant response element (ARE) signaling pathway (AID 651741; active means well fitted activation curve with a large enough effect in the signal ratio; the % refers to the signal ratio; further: % of control where 0% means no effect). Summed up: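 Reporter: beta-lactamase under ARE, stably in HepG2. Exposure: 16 h, 37 C, compounds delivered in DMSO by pin tool after 5 h cell preincubation. Readout: FRET substrate fluorescence after 2 h at RT.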
The nature of assay [25]: qHTS assay for small molecule activators of the p53 signaling pathway (AID 651743; active means well fitted activation curve with a large enough effect in the signal ratio, not every such curve was filed as active; the % refers to the signal ratio; further: series mostly up to about 92 µM; % of control where 0% means no effect). The following applies: HCT-116 p53RE-bla, beta-lactamase FRET ratio, 16 h; activation: stronger effect = higher value. Summed up: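 Agonist-mode quantitative HTS in HCT-116 cells carrying a p53-response-element beta-lactamase reporter; 16 h compound treatment at 37 C, then FRET substrate loading for 2 h at room temperature and fluorescence read.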

The nature of assay [26]: qHTS assay for small molecule activators of the nuclear factor-kappa B (NF-kB) signaling pathway (AID 651749; active means well fitted activation curve with a large enough effect in the signal ratio; the % refers to the signal ratio; further: series mostly up to about 77 µM; % of control where 0% means no effect). The following applies: NF-kB-bla ME-180 cells, beta-lactamase FRET ratio, 16 h; activation: stronger effect = higher value. Summed up: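 Human ME-180 cervical cells with an NF-kB-bla construct; compounds added via 23 nL pin transfer, DMSO as vehicle; incubation 16 hr. Reporter activity measured by FRET disruption.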

Records with an inconclusive call do not appear. The source made the active and inactive calls. Unless noted, the call rests on the fitted dose curve.

Chain of Peroxisome proliferator-activated receptor alpha (Homo sapiens) (Q07869 whole entry, looked up): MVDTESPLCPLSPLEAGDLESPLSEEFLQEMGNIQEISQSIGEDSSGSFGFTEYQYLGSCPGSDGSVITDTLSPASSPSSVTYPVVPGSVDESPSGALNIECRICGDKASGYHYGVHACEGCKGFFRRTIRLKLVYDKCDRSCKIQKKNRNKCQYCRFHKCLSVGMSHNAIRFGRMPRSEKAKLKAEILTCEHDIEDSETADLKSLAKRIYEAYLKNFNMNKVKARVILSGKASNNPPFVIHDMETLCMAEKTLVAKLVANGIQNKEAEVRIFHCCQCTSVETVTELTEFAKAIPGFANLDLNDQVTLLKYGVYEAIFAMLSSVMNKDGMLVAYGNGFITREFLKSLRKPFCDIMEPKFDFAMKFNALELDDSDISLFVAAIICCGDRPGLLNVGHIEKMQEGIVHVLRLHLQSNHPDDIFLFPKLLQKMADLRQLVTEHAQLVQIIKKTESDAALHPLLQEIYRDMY
Chain of Peroxisome proliferator-activated receptor gamma (Homo sapiens) (P37231 whole entry, looked up): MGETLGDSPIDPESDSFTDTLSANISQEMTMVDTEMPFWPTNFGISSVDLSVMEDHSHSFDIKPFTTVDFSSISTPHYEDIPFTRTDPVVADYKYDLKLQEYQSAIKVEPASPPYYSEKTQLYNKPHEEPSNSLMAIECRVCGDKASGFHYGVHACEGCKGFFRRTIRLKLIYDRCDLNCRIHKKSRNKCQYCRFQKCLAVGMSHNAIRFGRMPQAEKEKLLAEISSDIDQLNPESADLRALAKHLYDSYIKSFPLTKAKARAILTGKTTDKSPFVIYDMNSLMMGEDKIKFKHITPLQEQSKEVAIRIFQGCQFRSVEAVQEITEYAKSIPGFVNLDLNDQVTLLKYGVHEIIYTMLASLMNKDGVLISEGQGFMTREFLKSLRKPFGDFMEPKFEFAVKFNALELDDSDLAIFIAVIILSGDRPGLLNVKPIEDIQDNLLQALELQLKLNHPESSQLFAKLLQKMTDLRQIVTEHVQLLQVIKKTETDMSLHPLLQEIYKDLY
Chain of Peroxisome proliferator-activated receptor delta (Homo sapiens) (Q03181 whole entry, looked up): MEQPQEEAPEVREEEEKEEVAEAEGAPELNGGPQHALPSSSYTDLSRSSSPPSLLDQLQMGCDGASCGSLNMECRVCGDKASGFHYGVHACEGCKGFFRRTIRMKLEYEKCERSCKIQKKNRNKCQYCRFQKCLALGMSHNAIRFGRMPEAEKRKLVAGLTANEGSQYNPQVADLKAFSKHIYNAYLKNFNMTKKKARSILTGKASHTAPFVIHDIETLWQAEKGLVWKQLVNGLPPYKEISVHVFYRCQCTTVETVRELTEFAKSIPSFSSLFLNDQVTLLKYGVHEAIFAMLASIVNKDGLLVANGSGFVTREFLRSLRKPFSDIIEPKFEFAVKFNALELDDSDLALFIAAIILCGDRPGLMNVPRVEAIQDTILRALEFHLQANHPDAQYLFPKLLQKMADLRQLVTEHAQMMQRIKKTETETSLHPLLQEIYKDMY
Chain of Vitamin D3 receptor (Homo sapiens) (P11473 whole entry, looked up): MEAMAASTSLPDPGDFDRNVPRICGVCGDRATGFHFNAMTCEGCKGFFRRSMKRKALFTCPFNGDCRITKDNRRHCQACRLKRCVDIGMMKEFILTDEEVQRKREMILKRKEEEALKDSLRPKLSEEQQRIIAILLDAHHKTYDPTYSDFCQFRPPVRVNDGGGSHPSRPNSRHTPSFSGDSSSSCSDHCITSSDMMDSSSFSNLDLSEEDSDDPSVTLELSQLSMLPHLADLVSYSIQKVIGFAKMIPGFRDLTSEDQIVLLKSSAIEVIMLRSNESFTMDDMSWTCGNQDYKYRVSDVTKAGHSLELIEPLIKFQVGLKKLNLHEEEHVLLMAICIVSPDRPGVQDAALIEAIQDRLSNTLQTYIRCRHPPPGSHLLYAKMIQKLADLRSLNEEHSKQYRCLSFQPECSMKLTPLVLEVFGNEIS
Chain of Thyroid hormone receptor beta (Homo sapiens) (P10828 whole entry, looked up): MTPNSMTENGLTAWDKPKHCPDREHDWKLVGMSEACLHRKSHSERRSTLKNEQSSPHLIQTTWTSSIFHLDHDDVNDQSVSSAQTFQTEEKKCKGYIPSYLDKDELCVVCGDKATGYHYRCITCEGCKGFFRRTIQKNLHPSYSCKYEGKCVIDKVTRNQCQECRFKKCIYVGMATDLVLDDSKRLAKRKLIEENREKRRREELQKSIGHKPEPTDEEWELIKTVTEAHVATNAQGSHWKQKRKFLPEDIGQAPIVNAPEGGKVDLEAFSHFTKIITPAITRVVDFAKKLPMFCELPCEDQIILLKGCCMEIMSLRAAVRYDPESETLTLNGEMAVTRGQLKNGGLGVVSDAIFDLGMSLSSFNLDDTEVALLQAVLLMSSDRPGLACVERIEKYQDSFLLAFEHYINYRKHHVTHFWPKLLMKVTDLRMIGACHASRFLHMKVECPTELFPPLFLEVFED
Chain of Glucocorticoid receptor (Homo sapiens) (P04150 whole entry, looked up): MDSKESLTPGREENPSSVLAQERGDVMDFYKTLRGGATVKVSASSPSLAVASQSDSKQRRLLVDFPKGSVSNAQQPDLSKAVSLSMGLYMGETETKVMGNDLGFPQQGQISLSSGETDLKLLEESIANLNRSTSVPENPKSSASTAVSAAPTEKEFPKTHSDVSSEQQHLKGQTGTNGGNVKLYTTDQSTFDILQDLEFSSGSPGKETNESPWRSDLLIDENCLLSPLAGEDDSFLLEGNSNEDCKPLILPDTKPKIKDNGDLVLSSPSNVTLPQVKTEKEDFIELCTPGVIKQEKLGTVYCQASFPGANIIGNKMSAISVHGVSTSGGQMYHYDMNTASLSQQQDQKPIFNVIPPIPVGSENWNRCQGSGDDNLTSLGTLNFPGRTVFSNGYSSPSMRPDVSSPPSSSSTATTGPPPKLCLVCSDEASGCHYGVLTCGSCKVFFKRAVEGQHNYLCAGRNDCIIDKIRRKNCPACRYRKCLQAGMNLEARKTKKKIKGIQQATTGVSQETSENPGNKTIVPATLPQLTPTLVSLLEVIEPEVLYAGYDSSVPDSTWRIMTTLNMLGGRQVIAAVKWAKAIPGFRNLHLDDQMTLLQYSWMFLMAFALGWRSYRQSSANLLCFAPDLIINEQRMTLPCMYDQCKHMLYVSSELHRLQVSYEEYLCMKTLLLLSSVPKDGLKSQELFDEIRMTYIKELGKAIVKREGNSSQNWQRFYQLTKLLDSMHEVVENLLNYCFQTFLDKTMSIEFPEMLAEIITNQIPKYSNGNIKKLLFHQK
Chain of Nuclear receptor subfamily 1 group I member 2 (Rattus norvegicus) (Q9R1A7 whole entry, looked up): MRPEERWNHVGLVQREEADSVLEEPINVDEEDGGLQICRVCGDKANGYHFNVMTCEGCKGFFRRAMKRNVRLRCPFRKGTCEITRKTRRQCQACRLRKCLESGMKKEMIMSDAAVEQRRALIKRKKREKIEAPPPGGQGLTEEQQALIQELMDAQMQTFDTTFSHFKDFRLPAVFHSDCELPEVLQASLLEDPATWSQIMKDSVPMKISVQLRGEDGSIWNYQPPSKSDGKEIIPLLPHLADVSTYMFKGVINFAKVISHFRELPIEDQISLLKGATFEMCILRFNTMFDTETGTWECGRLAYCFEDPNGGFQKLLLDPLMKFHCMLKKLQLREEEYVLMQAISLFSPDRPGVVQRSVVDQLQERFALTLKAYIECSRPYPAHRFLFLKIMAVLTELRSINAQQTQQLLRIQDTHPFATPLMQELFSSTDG
Chain of Retinoic acid receptor RXR-alpha (Homo sapiens) (P19793 whole entry, looked up): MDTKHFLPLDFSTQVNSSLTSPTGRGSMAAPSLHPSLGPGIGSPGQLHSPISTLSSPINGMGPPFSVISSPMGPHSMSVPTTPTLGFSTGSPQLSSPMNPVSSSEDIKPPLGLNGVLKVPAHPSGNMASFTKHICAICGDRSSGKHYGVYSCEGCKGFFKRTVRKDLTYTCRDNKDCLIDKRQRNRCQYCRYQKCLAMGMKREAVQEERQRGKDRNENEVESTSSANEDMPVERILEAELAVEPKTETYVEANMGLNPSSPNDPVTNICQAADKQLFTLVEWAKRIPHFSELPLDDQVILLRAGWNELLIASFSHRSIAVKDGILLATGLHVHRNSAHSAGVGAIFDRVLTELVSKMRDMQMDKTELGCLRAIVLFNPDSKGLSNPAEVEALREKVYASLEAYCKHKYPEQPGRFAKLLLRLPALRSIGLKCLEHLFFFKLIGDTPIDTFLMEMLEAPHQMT

As to `CCOc1cc(Oc2ccc(C(F)(F)F)cc2Cl)ccc1[N+](=O)[O-]`, the activation in assay [1] was -12.9% (inactive); in assay [6], 3.8% (inactive). Besides, the outcome in assay [2] was inactive. Also, the Potency entry in assay [3] and in assay [7] was “inactive” each time. Also, the max response in assay [4] was -9.67%; in [5], -3.17% (inactive); in assay [8], -9.09% (inactive).

In the case of `CCNc1nc(Cl)nc(NC(C)(C)C#N)n1`, the activation is -6.13% (inactive) in assay [1] and 1.84% (inactive) in assay [6]. Moreover, the Potency result in [9], in assay [11], in assay [12], in assay [13], in assay [15] and in assay [19] was “inactive” in each case. Moreover, the compound was classed as inactive in [2]. The max response in [10] is 32.2%; in [14], -4.23%; in assay [4] it was 0.495%; in [17] it was 0.299% (inactive); in assay [8], -18.8% (inactive); in assay [18], 4.63% (inactive). Moreover, the max response in [20] is -0.0883% (inactive). Also, the activity change % (negative = inhibition) in assay [16] was -10.7% (inactive).

Take `O=C(O)COc1ccc(Cl)cc1`: the activation in assay [1] is -1.72% (inactive); in assay [6], 1.68% (inactive). Besides, the Potency entry in assay [9], in [12], in assay [13], in assay [15], in assay [3] and in assay [7] was “inactive” throughout. Moreover, the Potency result in [19] was “inactive”. Also, the compound was called inactive in assay [2], in assay [21] and in [22]. Moreover, the max response in assay [10] is 9.9%; in assay [14], 18.4%; in [4], 0.278%; in [5], -13.3% (inactive); in assay [17], -2.55% (inactive); in assay [8], 1.53% (inactive). In addition, the max response in assay [18] was -5.08% (inactive); in [20] it was -5.77% (inactive). For the same compound, the activity change % (negative = inhibition) in assay [16] was -4.24% (inactive).

On to `CNC(=O)O/N=C(\C)SC`, for which the activation was -2.31% (inactive) in assay [1], -0.165% (inactive) in [25], -0.423% (inactive) in assay [26] and -1.88% (inactive) in [6]. The Potency entry in [9], in assay [11], in assay [13], in assay [23], in assay [15] and in [3] was “inactive” in each case. Moreover, the Potency entry in assay [24], in [7] and in assay [19] was “inactive” each time. For the same compound, the call in assay [2] and in [21] was inactive. The max response in [10] was 24.5%; in assay [14], -25.7%; in assay [4], -3.33%; in [5], 8.15% (inactive); in assay [17], -0.714% (inactive); in assay [8], -4.43% (inactive). The max response in assay [18] was -6.55% (inactive); in assay [20] it was -0.197% (inactive). Further, the activity change % (negative = inhibition) in [16] was -8.81% (inactive).

In the case of `S=C([S-])NCCNC(=S)[S-].S=C([S-])NCCNC(=S)[S-].[Mn+2].[Zn+2]`, the activation in [1] was 13.6% (inactive). Besides, the Potency result in assay [23] was “inactive”.

As to `CC1=C2[C@@H]([C@H](C)CC[C@H]2/C=C(\C)C(=O)O)[C@H](O)C1`, the compound was called inactive in assay [2].
